Hits are enriched below; roughly 11% of the tested compounds scored in any of these assays.
NIH3T3 tox: Cytotoxic Profiling in NIH 3T3 Cell Line of Diverse Libraries Using Quantitative High-Throughput Screening; NIH 3T3 viability, CellTiter-Glo ATP luminescence, 48-72 h; Potency, µM (top dose mostly 96.7 µM), without a hit: top-dose activity change, negative = cytotoxicity, most hits filed as inhibitors; hit rate 4.3% among 94,000; AID 1345082, 2018; also: nearly all actives have a fitted effect of over 55% in size
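Viability of NIH 3T3 cells after 48 or 72 hr compound treatment at 37 °C was assessed by CellTiter-Glo, with luminescence imaged following a 10 min room-temperature step.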
hNpr1 antagonist: Natriuretic polypeptide receptor (hNpr1) antagonism - Primary qHTS; HEK293 hNpr1 GloSensor cGMP, ANP-stimulated luminescence; hit rate 1.6% among 76,000; Atrial natriuretic peptide receptor 1 (Homo sapiens), P16066; Potency, µM (doses to about 46.3 µM), without a hit: at the top dose activity change, negative = inhibition, most hits filed as inhibitors; calls by dose curve; also: nearly all actives have a fitted effect of over 60% in size
Target sequence (P16066 whole entry, looked up): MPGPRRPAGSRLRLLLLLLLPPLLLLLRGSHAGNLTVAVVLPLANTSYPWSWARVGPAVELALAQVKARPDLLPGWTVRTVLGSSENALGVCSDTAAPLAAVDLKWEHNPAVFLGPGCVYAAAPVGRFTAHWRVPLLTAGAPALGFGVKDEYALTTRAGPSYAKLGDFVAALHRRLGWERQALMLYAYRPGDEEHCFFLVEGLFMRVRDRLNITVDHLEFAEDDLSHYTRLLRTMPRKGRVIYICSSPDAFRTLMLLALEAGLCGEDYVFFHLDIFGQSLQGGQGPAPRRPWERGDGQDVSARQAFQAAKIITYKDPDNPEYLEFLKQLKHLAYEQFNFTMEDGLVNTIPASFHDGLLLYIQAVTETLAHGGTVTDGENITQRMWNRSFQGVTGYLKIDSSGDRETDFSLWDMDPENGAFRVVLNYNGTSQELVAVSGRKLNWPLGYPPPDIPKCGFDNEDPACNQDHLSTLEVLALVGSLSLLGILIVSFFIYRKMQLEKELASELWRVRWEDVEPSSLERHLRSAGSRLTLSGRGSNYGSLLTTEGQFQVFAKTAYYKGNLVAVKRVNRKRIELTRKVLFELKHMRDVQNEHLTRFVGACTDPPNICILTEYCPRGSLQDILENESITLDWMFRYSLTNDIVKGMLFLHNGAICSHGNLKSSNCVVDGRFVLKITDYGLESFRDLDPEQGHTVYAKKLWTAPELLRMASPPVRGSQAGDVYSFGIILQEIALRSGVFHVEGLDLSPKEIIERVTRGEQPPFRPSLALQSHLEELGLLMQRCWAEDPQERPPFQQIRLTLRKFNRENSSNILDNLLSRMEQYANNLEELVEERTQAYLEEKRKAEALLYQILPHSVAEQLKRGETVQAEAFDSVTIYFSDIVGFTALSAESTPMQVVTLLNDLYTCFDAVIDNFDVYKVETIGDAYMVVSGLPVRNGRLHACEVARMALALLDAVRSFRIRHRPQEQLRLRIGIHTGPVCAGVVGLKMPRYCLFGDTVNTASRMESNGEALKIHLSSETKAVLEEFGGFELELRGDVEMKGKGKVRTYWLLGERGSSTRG
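HEK293 cells stably expressing human Npr1 and cGMP GloSensor pGS-40F, loaded 2 h with 2% GloSensor reagent, given compound 30 min at room temperature. Luminescence read before and 20 min after 0.1 nM hNppA.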
Luciferase inh: Firefly luciferase inhibition profiling of diverse chemical library using quantitative high-throughput screening; Potency, µM (highest dose often 115 µM), usual class: inhibitors; hit rate 2.5% among 76,000; purified P. pyralis luciferase, luminescence, biochemical; also: nearly all actives have a fitted effect of over 65% in size
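Cell-free enzyme assay, 10nM P. pyralis luciferase, luciferin and ATP each at 10uM. Inhibition profiled over a 6-point titration, read as luminescence.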
HEK cytotox: Cytotoxic Profiling in HEK 293 Cell Line of Diverse Libraries Using Quantitative High-Throughput Screening; HEK 293 viability, ATP luminescence (CellTiter-Glo), 48-72 h; Potency, µM (titrated, usually from 115 µM), without a hit: at the highest dose activity change, negative = cytotoxicity, most hits filed as inhibitors; hit rate 6.6% among 94,000; AID 1345083, 2018; also: nearly all actives have a fitted effect of over 60% in size
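Viability of HEK 293 cells, plated at 250 cells/well, was judged by cellular ATP after compound treatment for 48 or 72 hr. Luminescence was imaged 10 min after CellTiter-Glo addition at room temperature.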
The depositor's hits bear a star; i = inactive; ? = inconclusive; nt = not tested or not shown; ! = not confirmed by another sample; [ ] = dose if it differs, or a comment. Unless noted, calls follow the shape of the dose curve; as a rule, active = well fitted curve in the direction sought with a large enough effect; inconclusive = small, poorly fitted or top-dose-only effect, or another doubt; inactive = no such curve, though single readings can be large; an effect the other way counts as inactive or inconclusive. % is scaled to controls: 0 for no effect and ±100 for the full control effect; potency is read from the fitted curve at half-maximal effect.

SMILES	NIH3T3 tox	hNpr1 antagonist	Luciferase inh	HEK cytotox
COc1cccc(CN2Cc3nc(-c4cccc(NC(C)=O)c4)ccc3OCC2=O)c1	?	-15.2%[70.6 µM]	i	79.4µM*
O=C(Cc1cccc(C(F)(F)F)c1)N1CCCc2ncc(C(=O)N3CCCC[C@@H]3c3ccccc3)cc21	?	?	i	79.4µM*
CC(C(=O)N1CC(n2cc(C(=O)NCC3CC3)nn2)C1)c1ccccc1 (stereo not drawn)	i	nt	nt	3.8%
O=c1[nH]c(C2CCCN(Cc3cccc(-c4ccc(F)cc4F)c3)C2)nc2ccc(F)cc12 (stereo not drawn)	?	?	i	39.8µM*
COc1ccc(-c2cc(N3CCC(NC(=O)Cc4cccc(OC)c4)CC3)n[nH]2)cc1	?	-6.9%	i	?
COc1ccc(NC(=O)N2CCCCCC2c2nc(C)no2)cc1 (stereo not drawn)	-3.5%	nt	nt	-0.6%
COc1cccc(N2C(=O)NC(=NC3CCCCC3)C23CCN(C(=O)c2ccccc2)CC3)c1	31.6µM*	nt	nt	-3.6%
CCOC(=O)[C@@H]1CN(C(C)=O)[C@H]2c3ccc(OC)cc3O[C@@H]12	-29.2%	nt	nt	?
COc1ccc(F)cc1-c1ccc(CN2CCC(NC(=O)c3ccc(C)cc3)C2)cc1 (stereo not drawn)	39.8µM*	nt	nt	28.2µM*
CCS[C@H]1CCN2C(=O)c3cc(-c4ccccc4F)ccc3NC(=O)[C@H]12	?	3.0%[70.6 µM]	i	89.1µM*
O=C1NC2(CCN(Cc3cccnc3)CC2)COc2ccccc21	-0.7%[138 µM]	-4.8%[70.6 µM]	i	?
CN1C(=O)C2(CCN(Cc3ccc(F)cc3)C2)c2ccccc21 (stereo not drawn)	?	14.4%[70.6 µM]	i	70.8µM*
O=C(NCc1cccs1)c1ccc2nccn2c1	-28.3%[138 µM]	1.3%[70.6 µM]	39.8µM*	2.8%[172 µM]
COc1ccc(-c2cc(N3CCCN(C(=O)c4ccc(Br)cc4)CC3)n[nH]2)cc1	?	-5.6%	i	?
O=C(C1CCCC1)N1CCC2(C1)C(=O)N(CCc1ccccc1)c1ccccc12 (stereo not drawn)	?	-2.8%	i	39.8µM*!
O=C(c1cccc(F)c1)N1CCCC(Cc2noc(-c3ccccc3)n2)C1 (stereo not drawn)	31.6µM*	-9.0%	i	?
CN1CC2(CCN(C(=O)CC3CCCC3)CC2)CC1CN1CCOCC1 (stereo not drawn)	-22.7%	nt	nt	-7.1%
O=C(NCc1cccs1)C1CCCCN1Cc1ccc(-c2cccs2)cc1 (stereo not drawn)	28.2µM*	nt	nt	31.6µM*
COc1ccc(CN2C[C@@H]3OCC(=O)N(c4ccccc4)[C@@H]3C2)cc1	?	?	i	?
CCN1c2cc(C(=O)Nc3cccc(OC(F)(F)F)c3)ccc2C(=O)N2CCCCC21 (stereo not drawn)	?	-10.0%	i	25.1µM*
COc1ccc(-c2cc(N3CCC(NC(=O)c4ccc(F)c(Cl)c4)C3)n[nH]2)cc1 (stereo not drawn)	39.8µM*	2.4%	i	?
COCCN1CCCC[C@]2(C[C@H](C(=O)O)[C@H](c3ccco3)N2C(=O)c2ccccc2)C1=O	?	nt	nt	2.2%
CN(CC(=O)N1CCN(Cc2ccccc2)CC(O)C1)C1CCCC1 (stereo not drawn)	-4.5%	9.5%	i	-15.0%
COc1cccc(C)c1NC(=O)c1cccc(CN2CCCC(C)C2)c1 (stereo not drawn)	-17.3%	3.1%	i	-11.7%
Cc1ccc([S+](=O)([O-])N2CCCC(C(=O)N3CCC4(CC3)CC(=O)Nc3ccccc3O4)C2)cc1 (stereo not drawn)	?	nt	nt	35.5µM*
SMILES	NIH3T3 tox	hNpr1 antagonist	Luciferase inh	HEK cytotox
Cc1ccc(CN(C(=O)c2ccco2)c2ccc(CC(=O)NCC3CCCO3)cc2)cc1 (stereo not drawn)	-27.4%	-0.1%	i	-30.4%
Cc1ccc(C(CC(=O)N2CCN(c3ccc([N+](=O)[O-])cc3)CC2)c2cn(C)c3ccccc23)cc1 (stereo not drawn)	-22.7%	0.3%	i	?
COc1ccccc1C(=O)N1CCC2(CC1)CC(=O)Nc1ccccc1O2	-11.0%	-20.0%	i	44.7µM*
COCCn1ccc2c(C3=CCOCC3)nc(-c3cccc(NC(C)=O)c3)cc21	?	-4.9%[70.6 µM]	i	?
Cc1nccn1CCN(C)Cc1cc2n(n1)CCNC2	-4.9%	-0.9%	i	-30.3%
Cc1ccc(C(=O)N2CCC(C(=O)N3CCCC(c4nc5ccncc5[nH]4)C3)CC2)cc1 (stereo not drawn)	-16.4%	nt	nt	-4.3%
O=c1cc(N2CCOCC2)oc2c(NC3CCOCC3)nccc12	31.6µM*	0.8%[70.6 µM]	i	-23.8%[172 µM]
CN1CCC(C(=O)N2CCC3(CC2)OC(=O)N(Cc2ccccc2F)C3(C)c2ccccc2)CC1 (stereo not drawn)	?	-7.5%	i	?
COCCn1ncc(N2CCC(C(=O)Nc3ccc(C)cc3)C2)cc1=O (stereo not drawn)	i	nt	nt	-3.0%
Cn1c2c(c3ccccc31)CN(C(=O)NC1CCCCC1)CC2	31.6µM*	-7.2%	i	44.7µM*
CCOc1nccn2c(-c3ccc(CN4CCN(C(C)=O)CC4)cc3)cnc12	?	-0.5%[70.6 µM]	?	-25.4%[172 µM]
CCc1ccc(C(=O)N2C[C@@H](CO)[C@H](c3nc(CCOC)no3)C2)cc1	-3.6%	4.9%	i	-15.4%
c1cc(-c2cc(-c3cn[nH]c3)cn3cncc23)ccn1	28.2µM*	1.5%[70.6 µM]	i	35.5µM*
CN1CCC2(C1)CN(Cc1ccccc1)c1ccc(C(=O)NC3CCC3)cc12 (stereo not drawn)	79.4µM*	-3.7%[70.6 µM]	i	?
Cc1ccc(NC(=O)c2cc3c(s2)CN(C2CC2)C3)cc1	?	-30.1%	8.91µM*	?
COc1ccc(CN2CC(Oc3ccccc3C(=O)NC3CC3)C2)cc1OC	-13.8%	-12.6%	i	-2.2%
COc1cccc(CNC(=O)C2CCN(C(=O)c3nnn4c3COC(c3ccc(C)cc3)C4)CC2)c1 (stereo not drawn)	-5.4%	-0.3%	?	-23.2%
Cc1cccc(-c2cccc(CN3CCC(NC(=O)NC4CCCC4)CC3)c2)c1	?	nt	nt	-20.9%
Cc1csc(NC(=O)c2nc3c(o2)CCN(Cc2c(F)cccc2F)CC3)n1	?	2.7%[70.6 µM]	28.2µM*	?
C=CCO[C@@H]1CCN2C(=O)c3cc(-c4cccc(C(F)(F)F)c4)ccc3NC(=O)[C@H]12	?	-0.6%[70.6 µM]	i	70.8µM*
CC(C)C[C@@H]1N[C@H](C(=O)N2CCN(c3ncccn3)CC2)Cc2c[nH]c3cccc1c23	?	-1.0%[70.6 µM]	i	79.4µM*
Cc1ccc(NC(=O)c2cc(-c3ccc[nH]3)n[nH]2)cc1	-14.0%	-0.5%	3.98µM*	-7.9%

From PubChem
